Common to all, as to assay: NCI-60 one-dose screen, 48 h (100 = growth as untreated, 0 = no growth, -100 = all killed)
Holding throughout (conditions): 10 µM

The test system of assay [1] is T-47D breast.
In assay [2] the test system is BT-549 breast.
Assay [3] concerns MDA-MB-435 melanoma.
Assay [4] has as its system SW-620 colon.
The test system of assay [5] is MCF7 breast.
Assay [6] relates to HCC-2998 colon.
For assay [7], the system named is KM12 colon.
Assay [8] deals with MDA-MB-468 breast.
Assay [9] concerns HCT-116 colon.

This is part of a sample that, as a whole, favours compounds with a hit. Of some 83,000 tested, about 20% had one in any assay.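 Cells were grown in 96-well plates and exposed to the test compound at a single concentration for 48 hours; results are reported as percent growth, with values below 10 considered active.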 Values without a mark were called inactive. Active and inactive are the calls of the source.

As for `COc1ccc([C@H]2C(C(=O)c3ccc(Cl)cc3)C3(N[C@@H]2c2ccccc2)C(=O)Nc2ccc(Br)cc23)cc1` (stereo not given in full), the growth was 21.2% in [1]; 21.9% in assay [2]; -36.6% (active) in [3]; 7.87% (active) in assay [4]; -7.25% (active) in assay [5]; -41% (active) in assay [6]. Besides, the growth in assay [7] is -5.82% (active); in [8], -7.76% (active).

Regarding `COC(=O)c1c(C(=O)OC)c2n(c1C)[C@@H]([C@@H](C)[C@H]1CC[C@H]3[C@@H]4CCC5=CC(=O)CC[C@]5(C)[C@H]4CC[C@]13C)SC2`, the growth in assay [1] is 4.62% (active); in [2], -3.38% (active); in [3] it was 22.4%; in assay [4] it was 34.2%; in assay [5] it was 4.29% (active); in assay [6], 45%. Besides, the growth is 25.8% in [7] and 11.2% in assay [8].

Regarding `O=C(N=Nc1c(O)[nH]c2ccc(Br)cc12)c1ccc2nc(-c3ccccc3)[nH]c2c1`, the growth was -67.4% (active) in assay [1]; -71% (active) in [2]; -88.9% (active) in assay [3]; -60% (active) in assay [4]; -53.4% (active) in assay [5]; -78% (active) in assay [6]. Moreover, the growth in assay [7] was 2.92% (active); in assay [8] it was -85.8% (active).

Turning to `Cc1ccc(/C=C/C(=O)c2ccc(S(=O)(=O)NCCNc3nc(Nc4ccc(F)cc4)nc(N(C)C)n3)cc2)cc1`, the growth in assay [1] is 24.8%; in assay [2], 64.6%; in [3], -23% (active); in assay [4] it was -8.7% (active); in assay [5] it was -55.8% (active); in [6], -11.9% (active). The growth in assay [7] was -53.8% (active); in [8], -2.81% (active).

Consider `Cc1cc(C)nc(SCC(=O)Nc2ccc(S(N)(=O)=O)cc2)n1`, for which the growth is 105% in assay [1]; 132% in [2]; 107% in [3]; 116% in assay [4]; 96.6% in assay [5]; 109% in assay [6]. Also, the growth in assay [7] is 107%; in assay [8] it was 98.2%.

In the case of `OCCNc1oc(-c2ccccc2)nc1[P+](c1ccccc1)(c1ccccc1)c1ccccc1`, the growth in [1] is 4.49% (active); in assay [2], -27.9% (active); in assay [3], 4.92% (active); in assay [4] it was 13.5%; in assay [5] it was 2.37% (active); in [6] it was 9.06% (active). For the same compound, the growth was -35.9% (active) in assay [7] and -43.2% (active) in [8].

On to `N#Cc1c(NC(=O)c2ccc(C(O)(C(F)(F)F)C(F)(F)F)cc2)sc2c1CCC(=O)C2`, for which the growth was -60.5% (active) in assay [1]; -64.4% (active) in assay [2]; -45.2% (active) in assay [3]; -52.8% (active) in assay [4]; -62.1% (active) in assay [5]; -95.6% (active) in assay [6]. Further, the figures for the growth in assay [7] and in assay [8] were -53.8% (active) and -90% (active), respectively.

For the compound `CCOC(=O)C1NN(c2ccc(S(N)(=O)=O)cc2)c2nc3nc(-c4cccs4)cc(-c4cccs4)c3c(=O)n21` (stereo not given), the growth in [1] was 85.4%; in [2] it was 50.1%; in assay [3], 106%; in assay [4] it was 93.1%; in assay [6] it was 107%; in assay [7], 69.7%. Further, in assay [8], the growth is 99.5%.

`CCCCCc1ccc(S(=O)(=O)Nc2cc(-c3csc(N(C)C(C)=O)n3)ccc2N2CCN(C)CC2)cc1`: the growth was -33.4% (active) in assay [1]; 48.6% in assay [2]; 25.4% in assay [3]; 8.57% (active) in [4]; -84.7% (active) in [9]; 20.8% in [6]. For the same compound, the growth in assay [7] was 46.3%; in [8] it was 14.1%.

`C=C(C)[C@@H]1CC[C@]2(C(=O)OC)CC[C@]3(C)[C@H](CC[C@@H]4[C@@]5(C)CC[C@H](N)C(C)(C)[C@@H]5CC[C@]43C)[C@@H]12`: the growth in assay [1] was -73.3% (active); in assay [2], -63.6% (active); in assay [3] it was -97% (active); in assay [4], -75.6% (active); in assay [9], -98.3% (active); in assay [6] it was -93.6% (active). The growth in assay [7] was -82.3% (active); in assay [8], -97.2% (active).

For the compound `CS(=O)(=O)Nc1ccc(-c2ccc3c(c2)ncn3-c2ccc(NC(=O)Nc3ccc(Cl)c(C(F)(F)F)c3)cc2)cc1`, the growth in assay [1] is -31.2% (active); in assay [2], -83.8% (active); in assay [3] it was -85.4% (active); in assay [4], -67% (active); in assay [9] it was -87.7% (active); in [6] it was -73.6% (active). The growth in assay [7] was -57.8% (active); in assay [8] it was -50.7% (active).

For `O=C(O)CCCCCCCCCCN1C(=O)/C(=C/c2cnc(-c3ccc(Cl)cc3)s2)SC1=S`, the growth was 47.2% in assay [1]; -17.1% (active) in assay [2]; 49% in assay [3]; 27.6% in [4]; 4.89% (active) in assay [9]; 82.4% in [6]. Moreover, the growth is 14% in assay [7] and 52.3% in assay [8].

As for `COc1ccc2[nH]c(O)c(N=NC(=O)COc3ccc(NC(=O)Nc4ccc(Cl)cc4)cc3)c2c1`, the growth is 76% in [2]; -52% (active) in assay [3]; 4.49% (active) in assay [4]; 1.75% (active) in [5]; -33.8% (active) in [9]; -14.3% (active) in assay [6]. Also, in assay [7], the growth is 4.25% (active).

For `N#Cc1ccc(-c2nn(-c3ccc(C(=O)O)cc3)cc2CNc2ccc(Oc3ccccc3)cc2)cc1`, the growth in assay [1] was 22.6%; in assay [2], -5.49% (active); in assay [3] it was 63.6%; in assay [4] it was 59.3%; in [9], 16.7%; in assay [6], 11.5%. The growth in assay [7] was 16.3%; in [8], 103%.

The record behind these values is PubChem BioAssay (NCI).
